Source: PubChem BioAssay
A selection: hits, their analogues and other compounds. The true share with any hit is near 3.1%.
BoNT-A LC inh2: blocks Botulinum neurotoxin A light chain protease. multiplex microsphere protease substrate cleavage, flow cytometry. inhibition, % at 10 µM. 0.17% of 360,000 active. AID 588499
Anthrax LF inh2: blocks Bacillus anthracis lethal factor protease; P15917; multiplex microsphere protease cleavage assay, LF; inhibition, % at 10 µM; 0.12% of 360,000 active; AID 588501
SSB-PriA inh: K. pneumoniae PriA-SSBct interaction inhibition; AlphaScreen SSBct-PriA binding, biotinylated peptide; inhibition, % at 33 µM; 0.6% of 430,000 active; AID 1272365; in the data active = inhibition mostly above about 37%, no sharp cut-off; inactive = mostly below about 20%
BoNT F protease: BoNT F light chain protease inhibition; 0.22% of 360,000 active; AID 588497; Multiplex microsphere protease cleavage assay, flow cytometry; inhibition, % at 10 µM; in the data active = inhibition above about 35%, passing the limit was not always enough; inconclusive = no clear call, values can overlap the other calls
Autofluor counter: flagged as autofluorescent in microsphere protease counterscreen; compound autofluorescence counterscreen, microsphere flow cytometry; active compounds read high; fluorescence intensity (no concentration beside the values); 3.1% of 360,000 active; AID 624483; in the data active = fluorescence intensity above about 16000; inconclusive = no clear call, values can overlap the other calls
Of the large screens only hits and unclear results are named; the others gave an inactive call. Cut-off read from the data, not from the text of the source, unless noted: active = inhibition above about 30%; inconclusive = no clear call, values can overlap the other calls; inactive = below that.

CCc1nnc(NC(=O)c2ccc(COc3ccc(C)cc3)o2)s1	Autofluor counter 23447
O=C(N/N=C/c1ccc(Cl)c([N+](=O)[O-])c1)c1ccc2nc[nH]c2c1	none (no result: SSB-PriA inh)
CCOC(=O)C1CCCN(C2CC(=O)N(c3cccc(C(F)(F)F)c3)C2=O)C1 (configuration not stated)	BoNT-A LC inh2 inconclusive, Autofluor counter 23785
CCOc1cc(-c2nc(-c3ccc(C)nc3OCC)no2)cc(OCC)c1OCC	BoNT-A LC inh2 inconclusive, Autofluor counter 23089
COc1ccc(N=c2oc3cc(O)ccc3cc2C(=O)NCC2CCCO2)cc1 (configuration not stated)	BoNT-A LC inh2 inconclusive, Autofluor counter 21984
Cc1cccc(NCc2ccc(O)c3ncccc23)c1C	SSB-PriA inh 60
Cc1[nH]n(-c2ccccc2)c(=O)c1C1(C(F)(F)F)C(=O)N(c2ccccc2)C2=C1C(=O)CC(C)(C)C2 (configuration not stated)	BoNT-A LC inh2 inconclusive, Autofluor counter 23155
O=C1CC(N2CCN(c3nc4ccccc4s3)CC2)C(=O)N1c1cccc(F)c1 (configuration not stated)	Autofluor counter 23609
O=C(Nc1cccc(O)c1)c1cnn2cccnc12	Autofluor counter 19751
Cc1ccc(-c2cc(C(=O)NCc3ccco3)no2)cc1	BoNT-A LC inh2 inconclusive
CN(C)CCCN(C(=O)c1ccc(C(=O)c2ccccc2)cc1)c1nc2cc3c(cc2s1)OCO3	SSB-PriA inh 44.0
CCc1nnc(NC(=O)c2ccc(COc3ccccc3)o2)s1	Autofluor counter 17254
O=C(COc1ccccc1F)NCCN1CCN(c2ccccc2F)CC1	none (no result: BoNT-A LC inh2, Anthrax LF inh2, BoNT F protease, Autofluor counter)
COc1ccc(NC(=O)COC(=O)CCCc2c[nH]c3ccccc23)cc1	none
C=CCn1c(SCc2ccccc2)nc(O)cc1=O	none
COc1ccccc1N1CCN(Cc2ccc(O)c3ncccc23)CC1	SSB-PriA inh 73.0
COc1ccc(NC(=O)c2cccc(OC(F)F)c2)cc1Cl	BoNT-A LC inh2 inconclusive, Autofluor counter 23117
O=C(NCCCn1ccnc1)c1sc2cccc(F)c2c1Cl	Autofluor counter 21856
CS(=O)(=O)c1ccc(CC(=O)Nc2nnc(C3CCCO3)o2)cc1 (configuration not stated)	SSB-PriA inh 61.0 (no result: BoNT-A LC inh2, Anthrax LF inh2, BoNT F protease, Autofluor counter)
COC(=O)c1[nH]c2ccc(F)cc2c1NS(=O)(=O)c1ccc(OC)cc1	none
Cc1ccc(S(=O)(=O)NC(=O)CSc2nc3ccccc3s2)cc1	Autofluor counter 16909
Cc1ccc(C(=O)N/C(=C\c2ccco2)C(=O)NCCCn2ccnc2)cc1	SSB-PriA inh 102.6
CCN(CC)CCCN1C(=O)C(O)=C(C(=O)c2cc3cccc(OC)c3o2)C1c1ccncc1 (configuration not stated)	BoNT-A LC inh2 inconclusive, Autofluor counter 21784
CCN(CC)C(=O)c1ccc(COc2ccccc2Cl)cc1	none
CCOC(=O)c1c(-c2ccc(C)o2)csc1NC(=O)CN1CCCC[C@@H]1C	none (no result: BoNT-A LC inh2, Anthrax LF inh2, BoNT F protease, Autofluor counter)
CC(=NNc1ccc(Cl)cc1)c1cnnc(-c2ccccc2)n1	none (no result: BoNT-A LC inh2, Anthrax LF inh2, BoNT F protease, Autofluor counter)
O=C(Nc1cnn(CC2COc3ccccc3O2)c1)c1cnn(-c2ccccc2)n1 (configuration not stated)	none (no result: BoNT-A LC inh2, Anthrax LF inh2, BoNT F protease, Autofluor counter)
CCC(=O)Nc1ccccc1C(=O)OCc1ccc(C(=O)c2ccccc2)cc1	Autofluor counter 20219
O=C(Nc1ccccn1)N1CCOCC1	Autofluor counter 20658
Cc1cc(-n2nnc(C(=O)N3CCN(C(=O)c4ccco4)CC3)c2C)ccc1F	none (no result: BoNT-A LC inh2, Anthrax LF inh2, BoNT F protease, Autofluor counter)
CSc1nc2nc3c(cc2c(=O)n1-c1ccccc1)COC(C)(C)C3	none
CC(C)NC(=O)C1C(C=C(Cl)Cl)C1(C)C (configuration not stated)	none (no result: BoNT-A LC inh2, Anthrax LF inh2, BoNT F protease, Autofluor counter)
O=C(O)CCNS(=O)(=O)c1ccc2c(c1)C(=O)c1cc(S(=O)(=O)NCCC(=O)O)ccc1-2	none (no result: BoNT-A LC inh2, Anthrax LF inh2, BoNT F protease, Autofluor counter)
Cc1ccc2c(c1)sc1nc(=O)n(-c3cccc(Cl)c3)c(=O)n12	Autofluor counter 22395
O=C(NC1CCCCC1)c1ccc(S(=O)(=O)N2CCCC2)cc1	BoNT-A LC inh2 inconclusive, Autofluor counter 16946
CCn1cc(C(C)NC(=O)COc2ccc(Cl)cc2C)c(C)n1 (configuration not stated)	Autofluor counter 23870
CC(=O)Oc1ccc2c(=O)c(N3C(=O)c4ccccc4C3=O)c(C)oc2c1	none
Cc1cccc(S(=O)(=O)c2c(N)n(/N=C/c3ccco3)c3nc4ccccc4nc23)c1	Autofluor counter 22583 (no result: SSB-PriA inh)
CCCCSC1=NN1c1nc(N)nc(C)c1CC	Autofluor counter 22245
COc1ccc(-c2cc(C(F)(F)F)c3c(N)c(C(=O)NCCSC)sc3n2)cc1	BoNT F protease inconclusive
Cc1ccc(C(=O)NC2CCN(S(=O)(=O)c3ccccc3)CC2)cc1	none
O=C(c1ccc(F)cc1)C1CCN(C(=O)NCc2ccccc2)CC1	Autofluor counter 24106
CCn1c(SCC(=O)N/N=C/c2ccc(C)o2)nnc1-c1ccccc1	BoNT-A LC inh2 inconclusive, Autofluor counter 22380 (no result: SSB-PriA inh)
Cc1oncc1C(=O)N1CC(n2cc(-c3ccccc3)nn2)C1	none (no result: BoNT-A LC inh2, Anthrax LF inh2, BoNT F protease, Autofluor counter)
Cc1ccc(CNC(=O)C2CC=CCC2C(=O)O)cc1 (configuration not stated)	none
CCN1CCN(C(=O)NCCn2nc(-c3ccsc3)cc2C2CC2)C(=O)C1=O	none (no result: BoNT-A LC inh2, Anthrax LF inh2, BoNT F protease, Autofluor counter)
O=C(N/N=C/c1cccc2nccnc12)c1ccncc1	SSB-PriA inh active
COc1ccc(S(=O)(=O)Nc2cccc(N3CCCCC3=O)c2)cc1OC	none (no result: BoNT-A LC inh2, Anthrax LF inh2, BoNT F protease, Autofluor counter)
COc1ccc(OC)c(S(=O)(=O)Nc2ccc(-c3cn4cccc(C)c4n3)cc2)c1	none (no result: BoNT-A LC inh2, Anthrax LF inh2, BoNT F protease, Autofluor counter)
Cc1onc(-c2ccccc2)c1C(=O)N1CCN(C/C=C/c2ccccc2)CC1	none
COc1ccc(CN2C(=O)CN(C3CCCCCC3)C(=O)C2c2ccc(OC)c(OC)c2)cc1 (configuration not stated)	none
Cn1cccc1Cc1nnc(SCC(=O)Nc2nccs2)n1CCc1ccccc1	none
O=C(OCC(=O)N1CCN(C(=O)c2ccco2)CC1)c1cc(-c2cccc(Br)c2)nc2ccccc12	Autofluor counter 24517
CCSc1nccc(-c2nn(-c3ccc(C)cc3)ccc2=O)n1	none
CCOC(=O)c1ccccc1NS(=O)(=O)c1cc2c3c(c1)CCN3C(=O)CC2	none (no result: BoNT-A LC inh2, Anthrax LF inh2, BoNT F protease, Autofluor counter)
O=C(CSc1nnc(-c2ccncc2)n1CCc1ccccc1)NCc1ccccc1	none
CN1CCN(C(=O)c2cccc(COc3cc(Cl)ccc3Cl)c2)CC1	Autofluor counter 22814
Cc1[nH]c2ccccc2c1/C=N/NC(=O)c1cccc(S(=O)(=O)Nc2ccccc2Cl)c1	BoNT-A LC inh2 35.4 (no result: SSB-PriA inh)
CC(=O)c1cccc(NC(=O)CN(c2ccccc2F)S(C)(=O)=O)c1	Autofluor counter 22974
COc1ccc(S(=O)(=O)Nc2ccc3ccccc3c2)cc1C	Autofluor counter 25259
Cc1ccc(CSCc2nc3ccccc3[nH]2)cc1	none
CC(C)NC(=O)CC1OC(=O)c2ccccc21 (configuration not stated)	Autofluor counter 23103
O=C(Nn1c(O)c(C=C2N=c3ccccc3=N2)sc1=S)c1ccccc1Cl	BoNT-A LC inh2 60.7, Anthrax LF inh2 64.7, BoNT F protease 55.2
C=CCN=C1NC(=O)C(CC(=O)Nc2ccc(Br)cc2)S1 (configuration not stated)	none (no result: BoNT-A LC inh2, Anthrax LF inh2, BoNT F protease, Autofluor counter)
COc1ccccc1CCNC(=O)CCc1csc(NC(=O)NC2CCCCC2)n1	none (no result: BoNT-A LC inh2, Anthrax LF inh2, BoNT F protease, Autofluor counter)
